# Measured values published in the supplement of paper PMC5641865, “A screen for kinase inhibitors identifies antimicrobial imidazopyridine aminofurazans as specific inhibitors of the Listeria monocytogenes PASTA kinase PrkA” (The Journal of Biological Chemistry, 2017).
# ± gives the standard deviation of the averaged measurements.
# Test system: Listeria monocytogenes 10403S
# Test: growth inhibition relative to ceftriaxone-alone control; higher = stronger potentiation of ceftriaxone growth inhibition
# Details: 10 µM; ceftriaxone 1 ug/ml; 12 h
# 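Also: End-point A600 read in BHI broth at 37 °C with 2% DMSO, inhibition computed as (1 − OD with compound plus ceftriaxone ÷ OD with ceftriaxone only) × 100.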
row,SMILES,growth inhibition [%]
1,N#Cc1c(O)c2c(-c3ccc(-c4ccccc4O)cc3)csc2[nH]c1=O,40.8 ± 15
2,Cc1cccc2c1NC(=O)/C2=N\Nc1ccc(S(N)(=O)=O)cc1,-10.2 ± 7.5
3,COc1ccc(-c2ccc3c(N4CCOCC4)nc(N4C[C@@H](C)O[C@@H](C)C4)nc3n2)cc1CO,-4.35 ± 2.4
4,CC1(COc2ccc3c(c2)ncn3-c2ccc3cccc(N4CCC(N)CC4)c3n2)COC1,32 ± 14
5,Cc1ccc(NC(=O)c2ccnc(N3CCCC3)c2)cc1-c1ccc(C(=O)NCC2CC2)cc1,-0.943 ± 1.3
6,Nc1ncnc2occ(-c3ccc(NC(=O)Nc4cccc(C(F)(F)F)c4)cc3)c12,-12.9 ± 3.5
7,O=C1NCCc2[nH]c(-c3ccncc3)cc21,22.8 ± 14
8,CCn1cc(-c2ccnc3[nH]ccc23)c(-c2cccc(NC(=O)Nc3ccc(OCc4ccccc4)cc3)c2)n1,-0.807 ± 2.3
9,CCNC(=O)O[C@H]1CN[C@H](C#Cc2cc3ncnc(Nc4ccc(OCc5cccc(F)c5)c(Cl)c4)c3s2)C1,27.1 ± 33
10,O=C1Nc2ccccc2C1=C1CCc2cc(O)ccc21,7.57 ± 3.2
11,CNC(=O)c1cc(-c2ccc(F)cc2)cc(-c2ccc(S(=O)(=O)N3CCCC3)cc2)c1N,-4.95 ± 15
12,O=C(NC[C@H](O)CO)c1ccncc1Nc1ccc(I)cc1F,1.43 ± 12
13,Cc1ccc(NC(=O)CC2CC2)cc1-c1ccc(C(=O)NCC2CC2)cc1,-0.462 ± 0.33
14,COc1cc(Nc2nccc(Nc3ccc4c(C)n[nH]c4c3)n2)cc(OC)c1OC,-7.71 ± 14
15,O=C1NC(=O)C(c2ccccc2[N+](=O)[O-])=C1Nc1ccc(O)c(Cl)c1,52.5 ± 49
16,COc1cc2ncnc(Nc3cccc(Cl)c3)c2cc1OC [AG-1478 (Tyrphostin AG-1478)],31.5 ± 11
